Test results published in the supplement of paper PMC4962491.
± gives the standard deviation of the averaged measurements.

Tested on: FaDu
Experiment: mitochondrial oxygen consumption rate normalised to cell number, Z score vs plate DMSO wells; higher = higher oxygen consumption (negative = OCR reduction)
Conditions: treatment time 24 h, assay medium: 5 mM glucose, 5 mM pyruvate, 4 mM glutamine
Description: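 Secondary screen: FaDu cells were incubated 24 h with the top 130 primary hits at 0.08, 0.4, 2 or 10 uM. Mitochondrial-specific OCR (basal minus antimycin A) was measured on a Seahorse XF96 in medium with 5 mM glucose, 5 mM pyruvate and 4 mM glutamine and normalised to Hoechst cell number. OCR score = (OCR - mean of plate DMSO wells) / SD of plate DMSO wells. Three repeats.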
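Further: compound exposure in DMEM (4 mM L-glutamine, 5 mM glucose), antimycin A injected at 2 µM after the basal reading and its residual OCR subtracted from basal.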

SMILES | mitochondrial oxygen consumption rate normalised (0.08 µM) | mitochondrial oxygen consumption rate normalised (0.4 µM) | mitochondrial oxygen consumption rate normalised (2 µM) | mitochondrial oxygen consumption rate normalised (10 µM)
CC(=O)O[C@H]1C[C@@]2(C)[C@@H](C[C@@H](O)[C@H]3[C@@]4(C)CC[C@@H](O)[C@@H](C)[C@@H]4CC[C@@]32C)/C1=C(\CCC=C(C)C)C(=O)O | 0.246 ± 2.1 | -0.851 ± 1.9 | 0.0549 ± 0.78 | -0.138 ± 1.1
CCCCCCCCCCCCCCCCCCCCCCO | 0.402 ± 1.5 | 0.592 ± 1.3 | 0.538 ± 0.35 | -0.999 ± 1.9
CCCCCCCCCc1ccc(OCCOCCOCCOCCOCCOCCOCCOCCOCCO)cc1 | 0.0515 ± 1 | 0.101 ± 0.62 | -3.38 ± 0.78 | -7.69 ± 0.55
CC(C)NCC(O)COc1ccc(CC(N)=O)cc1 (centres undefined) | 0.23 ± 1.7 | 0.806 ± 0.77 | 0.178 ± 1 | -0.73 ± 1.5
CCCCC(CC)CN=C(N)N=C(N)NCCCCCCNC(N)=NC(N)=NCC(CC)CCCC (centres undefined) | -1.69 ± 0.36 | 1.12 ± 0.29 | -0.611 ± 2 | -10.4 ± 0.54
CC(C(O)c1ccc(O)cc1)N1CCC(Cc2ccccc2)CC1 (centres undefined) | 0.382 ± 1.5 | 0.565 ± 0.59 | -0.938 ± 1.3 | 0.802 ± 0.91
Nc1nc(Cl)nc2c1ncn2[C@H]1C[C@H](O)[C@@H](CO)O1 [Cladribine] | 0.0971 ± 0.62 | 1.11 ± 0.78 | 0.797 ± 2 | -0.553 ± 2.5
CCOc1ccc2nc3cc(N)ccc3c(N)c2c1 | -0.404 ± 1.3 | 0.17 ± 0.56 | -3.32 ± 0.28 | -6.87 ± 0.83
CC[n+]1c(-c2ccccc2)c2cc(N)ccc2c2ccc(N)cc21 | -0.559 ± 1.1 | -1.04 ± 0.79 | -3.43 ± 2.4 | -6.28 ± 1.8
Cc1cc(=O)[nH]c(=S)[nH]1 | -1.18 ± 0.93 | -0.337 ± 0.83 | -1.08 ± 0.99 | 0.503 ± 0.66
C=C1CC[C@H](O)C/C1=C/C=C1\CCC[C@]2(C)[C@@H]([C@H](C)/C=C/[C@H](C)C(C)C)CC[C@@H]12 | -1.49 ± 2.4 | -0.211 ± 0.41 | -1.83 ± 1.7 | -2.44 ± 1.9
CO[C@H]1C[C@H](O[C@H]2[C@H](C)O[C@@H](O[C@@H]3/C(C)=C/C[C@@H]4C[C@@H](C[C@]5(C=C[C@H](C)[C@@H](C6CCCCC6)O5)O4)OC(=O)[C@@H]4C=C(C)[C@@H](O)[C@H]5OC/C(=C\C=C\[C@@H]3C)[C@]54O)C[C@@H]2OC)O[C@@H](C)[C@@H]1O | 0.113 ± 1.2 | 1.33 ± 0.39 | -0.504 ± 1.2 | -2.82 ± 1.1
CC(=O)[C@H]1CC[C@H]2[C@@H]3CCC4=CC(=O)CC[C@]4(C)[C@H]3CC[C@]12C | -0.339 ± 1.3 | 0.321 ± 0.92 | -0.631 ± 1.3 | -1.18 ± 0.26
CC(COc1ccccc1)NC(C)C(O)c1ccc(O)cc1 (centres undefined) | 0.276 ± 1.4 | 1.57 ± 0.3 | 0.21 ± 1.1 | 0.099 ± 1
COc1ccc2c(c1)c(CC(=O)O)c(C)n2C(=O)c1ccc(Cl)cc1 | -1.16 ± 1.6 | -0.0955 ± 0.33 | 0.286 ± 1.6 | -0.792 ± 1.6
CN1[C@@H]2CC[C@H]1C[C@@H](OC(=O)c1c[nH]c3ccccc13)C2 | 0.168 ± 1.4 | 1.48 ± 0.79 | -0.138 ± 1.6 | -1.06 ± 2.5
Cc1cc(C2CCCCC2)n(O)c(=O)c1 | -0.736 ± 1.4 | 1.35 ± 1 | -3.51 ± 0.86 | -3.81 ± 1.9
CNC(=O)c1cc(Oc2ccc(NC(=O)Nc3ccc(Cl)c(C(F)(F)F)c3)cc2)ccn1 | -1.33 ± 0.69 | -0.411 ± 0.42 | -1.86 ± 0.2 | -12.1 ± 0.9
CCCCCCCCNC(C)C(O)c1ccc(SC(C)C)cc1 (centres undefined) | 0.0353 ± 1.1 | -0.376 ± 0.59 | 0.293 ± 1.8 | -7.88 ± 0.64
C[n+]1cc2c3c(ccc2c2ccc4cc5c(cc4c21)OCO5)OCO3 | 0.385 ± 0.96 | 0.59 ± 0.68 | -0.66 ± 2.1 | -3.47 ± 3.3
O=[N+]([O-])c1ccc(O)c2ncccc12 | 0.333 ± 0.4 | 1.67 ± 1.1 | -0.415 ± 1.2 | -3.63 ± 2.5
CC(C)OC(=O)C(C)(C)Oc1ccc(C(=O)c2ccc(Cl)cc2)cc1 | -0.014 ± 0.66 | 1.08 ± 0.7 | 0.455 ± 1.1 | -2.82 ± 2.6
C[C@@H]1O[C@@H](OC[C@H]2O[C@@H](Oc3c(-c4ccc(O)c(O)c4)oc4cc(O)cc(O)c4c3=O)[C@H](O)[C@@H](O)[C@@H]2O)[C@H](O)[C@H](O)[C@H]1O | 0.0147 ± 1.7 | 1.67 ± 0.68 | -0.481 ± 2.6 | 1.74 ± 2.4
COc1c2occc2cc2ccc(=O)oc12 | -0.411 ± 1.2 | 0.146 ± 0.75 | -0.807 ± 2.3 | -1.8 ± 2.2
COc1cc(O)c(C(=O)c2ccccc2)cc1S(=O)(=O)O | 0.104 ± 1.6 | 1.17 ± 0.81 | -0.346 ± 2.5 | -1.77 ± 1
C#C[C@]1(O)CC[C@H]2[C@@H]3CCC4=CC(=O)CC[C@@H]4[C@H]3CC[C@@]21CC | 0.538 ± 0.4 | 1.49 ± 0.65 | 1.15 ± 0.96 | 1.62 ± 1.1
